We go through 8 molecules from PubChem BioAssay (NCI).

“And” between values parts separate entries of the source, which are not always exact repeats. Identical values can stand only once. This is part of a sample that, as a whole, favours compounds with a hit. Of some 83,000 tested, about 20% had one in any assay.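 The endpoint reported here, percent growth, reads 100 for growth as untreated, 0 for no net growth and -100 for all cells dead.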 A structure can be active in one record and inactive in another. The source made the active and inactive calls. How the source made its calls: active means growth percent below 10; inactive means the rest.

Test systems include EKVX NSCLC; SN12C renal; UO-31 renal; TK-10 renal; ACHN renal; CAKI-1 renal; A498 renal; CCRF-CEM leukemia; MOLT-4 leukemia; SR leukemia; RPMI-8226 leukemia; OVCAR-8 ovarian; OVCAR-4 ovarian; SK-OV-3 ovarian; IGROV1 ovarian; OVCAR-3 ovarian; HS 578T breast; NCI/ADR-RES ovarian; OVCAR-5 ovarian.
Assay in all cases: NCI-60 one-dose screen, 48 h (100 = growth as untreated, 0 = no growth, -100 = all killed)
Holding throughout (settings): 10 µM unless noted

With `OC(c1cc(-c2ccc(C(F)(F)F)cc2)nc(C(F)(F)F)c1)C1CCCCN1` (stereo unspecified), the growth in the experiment on EKVX NSCLC is 27.2% (inactive) and 3.74% (active) and 67.6% (inactive); in the experiment with SN12C renal it was -50.3% (active) and -86.4% (active) and 28.5% (inactive); in the experiment with UO-31 renal it was 15.4% (inactive) and -59.3% (active) and 30.6% (inactive); in the experiment with TK-10 renal, -57.8% (active) and -14.4% (active) and 50.3% (inactive); with ACHN renal, -24% (active) and 0.945% (active) and 24.3% (inactive); in the experiment with CAKI-1 renal, -7.29% (active) and -52.3% (active) and 45.9% (inactive). Further, the growth in the experiment on A498 renal was 28% (inactive) and -60.5% (active) and 46.4% (inactive); with CCRF-CEM leukemia it was 0.247% (active) and -56.8% (active) and 17% (inactive); in the experiment with MOLT-4 leukemia, -21.7% (active) and -2.33% (active); in the experiment on SR leukemia, -37.6% (active) and -57.5% (active) and -38.9% (active); in the experiment with RPMI-8226 leukemia it was -35.4% (active) and -61.4% (active) and -21% (active); in the experiment with OVCAR-8 ovarian, -57.7% (active) and -54.5% (active) and -34.4% (active). The growth in the experiment on OVCAR-4 ovarian is -6.94% (active) and -29.6% (active) and 39.1% (inactive); with SK-OV-3 ovarian, 24.4% (inactive) and 39.9% (inactive) and 86.2% (inactive); in the experiment on IGROV1 ovarian, -25.6% (active) and -92.4% (active) and 30.5% (inactive); with OVCAR-3 ovarian, -70.3% (active) and -68.3% (active) and 8.69% (active); in the experiment with HS 578T breast it was -3.8% (active) and -53.8% (active) and 48.9% (inactive); in the experiment on NCI/ADR-RES ovarian, -31.5% (active) and -50% (active) and 25% (inactive).
Take `CC1(C)CCCC2=C1C(=O)N(SC(Cl)(Cl)Cl)C2=O`: the growth is 93.4% (inactive) in the experiment on SN12C renal; 79.1% (inactive) in the experiment on UO-31 renal; 88.2% (inactive) in the experiment with TK-10 renal; 82.9% (inactive) in the experiment on ACHN renal; 92.4% (inactive) in the experiment with CAKI-1 renal; 120% (inactive) with A498 renal. Further, the growth with CCRF-CEM leukemia is 40.5% (inactive); with MOLT-4 leukemia it was 21% (inactive); in the experiment with SR leukemia, 77.2% (inactive); in the experiment on RPMI-8226 leukemia it was 91.9% (inactive); with OVCAR-8 ovarian, 102% (inactive); with OVCAR-5 ovarian, 103% (inactive). In addition, the growth in the experiment with OVCAR-4 ovarian was 98.2% (inactive); in the experiment with SK-OV-3 ovarian, 93.7% (inactive); in the experiment with IGROV1 ovarian it was 103% (inactive); in the experiment on OVCAR-3 ovarian it was 104% (inactive); with HS 578T breast, 102% (inactive); in the experiment with NCI/ADR-RES ovarian, 105% (inactive).
In the case of `Cc1cc(Br)c2nsnc2c1[N+](=O)[O-]`, the growth is 106% (inactive) with EKVX NSCLC; 29.4% (inactive) in the experiment on SN12C renal; 40.2% (inactive) with UO-31 renal; 36% (inactive) in the experiment on TK-10 renal; -34.5% (active) with CAKI-1 renal; 99.2% (inactive) in the experiment with A498 renal. Moreover, the growth was 20.1% (inactive) in the experiment with CCRF-CEM leukemia; 39.4% (inactive) in the experiment on MOLT-4 leukemia; 19.2% (inactive) with SR leukemia; 23.9% (inactive) in the experiment on RPMI-8226 leukemia; 52.8% (inactive) in the experiment on OVCAR-8 ovarian; 72.8% (inactive) in the experiment with OVCAR-5 ovarian. In addition, the growth in the experiment with OVCAR-4 ovarian is 47.7% (inactive); with SK-OV-3 ovarian, 91.3% (inactive); with IGROV1 ovarian, 27.4% (inactive); in the experiment with OVCAR-3 ovarian, 57% (inactive); with HS 578T breast it was 47% (inactive).
On to `O=[N+]([O-])c1ccc2c(c1)Cc1ccccc1-2`, for which the growth with EKVX NSCLC is 61.1% (inactive); in the experiment on SN12C renal, 101% (inactive); with UO-31 renal, 82.9% (inactive); in the experiment with ACHN renal it was 94.2% (inactive); in the experiment on CAKI-1 renal, 99% (inactive); in the experiment with A498 renal it was 82.4% (inactive). The growth in the experiment with CCRF-CEM leukemia was 91.4% (inactive); in the experiment with MOLT-4 leukemia, 86.2% (inactive); with SR leukemia, 91.4% (inactive); with RPMI-8226 leukemia, 121% (inactive); in the experiment with OVCAR-8 ovarian, 98.9% (inactive); in the experiment with OVCAR-5 ovarian, 91.3% (inactive). Moreover, the growth was 97.3% (inactive) with OVCAR-4 ovarian; 112% (inactive) in the experiment with SK-OV-3 ovarian; 94.7% (inactive) in the experiment on IGROV1 ovarian; 103% (inactive) in the experiment with OVCAR-3 ovarian; 102% (inactive) in the experiment on HS 578T breast; 99% (inactive) in the experiment with NCI/ADR-RES ovarian.
In the case of `N=C(N)Sc1cccc[n+]1[O-]`, the growth with EKVX NSCLC is 47.7% (inactive); in the experiment on SN12C renal it was 101% (inactive); in the experiment with UO-31 renal, 36.1% (inactive); in the experiment with TK-10 renal, 86.2% (inactive); with ACHN renal, 48.6% (inactive); in the experiment on CAKI-1 renal, 79.5% (inactive). In addition, the growth is 81.7% (inactive) in the experiment on A498 renal; -8.85% (active) in the experiment with CCRF-CEM leukemia; 12.7% (inactive) in the experiment on MOLT-4 leukemia; 4.61% (active) in the experiment on SR leukemia; 7.12% (active) in the experiment on RPMI-8226 leukemia; 45.6% (inactive) in the experiment with OVCAR-8 ovarian. Besides, the growth is 15.7% (inactive) in the experiment with OVCAR-4 ovarian; 85.3% (inactive) with SK-OV-3 ovarian; 46.5% (inactive) in the experiment with IGROV1 ovarian; 21.7% (inactive) in the experiment with OVCAR-3 ovarian; 82.9% (inactive) in the experiment with HS 578T breast; 53.5% (inactive) with NCI/ADR-RES ovarian.
On to `COc1cccc2c1C(=O)c1c(O)c3c(c(O)c1C2=O)C[C@@](O)(C(=O)CO)C[C@@H]3OC1CC(OC(C)=O)C(OC(C)=O)C(C)O1` (stereo partly specified), for which the growth with EKVX NSCLC was 30.5% (inactive); in the experiment with SN12C renal, -6.25% (active); in the experiment with UO-31 renal it was -38.2% (active); with TK-10 renal, -36.3% (active); in the experiment with ACHN renal, -92.2% (active); in the experiment with CAKI-1 renal, -40.5% (active). The growth with A498 renal was -19.1% (active); with CCRF-CEM leukemia it was -48.6% (active); in the experiment with MOLT-4 leukemia, -53.2% (active); with RPMI-8226 leukemia, -43.5% (active); with OVCAR-8 ovarian, 0.76% (active); in the experiment with OVCAR-5 ovarian, 1.32% (active). The growth was -4.7% (active) in the experiment with OVCAR-4 ovarian; -10.4% (active) in the experiment on SK-OV-3 ovarian; -41.2% (active) in the experiment with OVCAR-3 ovarian; -10.9% (active) in the experiment with HS 578T breast; 2.46% (active) with NCI/ADR-RES ovarian.
`CCC(C)(O)Cc1ccc(Cl)cc1` (stereo unspecified): the growth with EKVX NSCLC is 111% (inactive); in the experiment on SN12C renal, 103% (inactive); in the experiment with TK-10 renal it was 97.6% (inactive); in the experiment with ACHN renal, 111% (inactive); in the experiment on CAKI-1 renal, 101% (inactive); in the experiment on A498 renal it was 89.5% (inactive). For the same molecule, the growth with CCRF-CEM leukemia was 105% (inactive); in the experiment on MOLT-4 leukemia, 98.4% (inactive); in the experiment with SR leukemia, 101% (inactive); with RPMI-8226 leukemia, 105% (inactive); in the experiment on OVCAR-8 ovarian it was 108% (inactive); in the experiment with OVCAR-5 ovarian, 111% (inactive). Also, the growth is 103% (inactive) with OVCAR-4 ovarian; 103% (inactive) in the experiment with SK-OV-3 ovarian; 114% (inactive) in the experiment with IGROV1 ovarian; 114% (inactive) with OVCAR-3 ovarian; 108% (inactive) in the experiment with HS 578T breast; 111% (inactive) in the experiment with NCI/ADR-RES ovarian.
As for `CCCN(CCC)C(=O)c1ccc(C)cc1`, the growth in the experiment with EKVX NSCLC was 89.2% (inactive); with SN12C renal it was 97.9% (inactive); in the experiment with TK-10 renal, 99.6% (inactive); with ACHN renal, 102% (inactive); in the experiment on CAKI-1 renal, 99.2% (inactive); in the experiment on A498 renal, 27% (inactive). The growth was 101% (inactive) in the experiment on MOLT-4 leukemia; 95% (inactive) with SR leukemia; 93.3% (inactive) in the experiment with RPMI-8226 leukemia; 103% (inactive) in the experiment on OVCAR-8 ovarian; 95.3% (inactive) in the experiment with OVCAR-5 ovarian; 110% (inactive) in the experiment with OVCAR-4 ovarian. For the same molecule, the growth in the experiment with SK-OV-3 ovarian is 94.9% (inactive); in the experiment on IGROV1 ovarian, 106% (inactive); with OVCAR-3 ovarian it was 109% (inactive); in the experiment on HS 578T breast, 84.1% (inactive); with NCI/ADR-RES ovarian, 100% (inactive).
